Max dye-equivalent concentration data for 55 compounds are collected here from PubChem BioAssay AID589 (National Center for Advancing Translational Sciences (NCATS), 2007).

Among all 59,000 compounds or so, about 6,200 (11%) were called active. About 9% were inconclusive and are not listed. Cut-off read from the data, not from the text of the source: active = max dye-equivalent concentration above about 10 nM; inconclusive = mostly about 1.1 nM to 9.6 nM; inactive = weaker than that. Shown is part of a subset that was picked to be rich in actives.

A short description of the experiment: qHTS Assay for Spectroscopic Profiling in 4-MU Spectral Region. The conditions noted are these: compound autofluorescence, 340/450 nm, 4-MU equivalents; active compounds read high. In short, it runs like this:
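Compounds in 100 mM Tris, pH 8.0, sat 15 min at room temperature before fluorescence was read at 340 nm excitation/450 nm emission; a per-plate six-point 4-MU standard curve converted signals to dye-equivalent concentration at each compound concentration.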
Background: qHTS replaces the single test concentration by a dilution series.
`NC(=O)CSC1=Nc2ccccc2C2=NC(CCC(=O)NCc3ccc(F)cc3)C(=O)N12` (stereo not given): the max dye-equivalent concentration was 460 nM (active).

For `C=CCn1c(N)c(C(=O)OCC(C)C)c2nc3ccccc3nc21`, the max dye-equivalent concentration was 3300 nM (active).

With `O=C(C1=C(O)C(=O)N(Cc2ccccc2)C1c1cccnc1)c1ccco1` (stereo not given), the max dye-equivalent concentration result was “inactive”.

With `CCn1c(CNC(=O)c2ccc(OC)c(OC)c2)nnc1SCC(=O)Nc1ccccc1`, the max dye-equivalent concentration entry is “inactive”.

Turning to `CCCOP(=O)(c1ccc(N(C)C)cc1)C(O)c1cc(OC)c(OC)c(OC)c1` (stereo not given), the max dye-equivalent concentration entry was “inactive”.

Regarding `CCOC(=O)c1sc(N(Cc2ccccc2)C(=O)CN2C(=O)CN(C)C2=O)nc1C`, the max dye-equivalent concentration entry was “inactive”.

For `CC(=O)Nc1ccc(-c2cn3cccnc3n2)cc1`, the max dye-equivalent concentration is 6100 nM (active).

Consider `CCOc1ccc(NCCC(=O)c2ccc3c(c2)OCO3)cc1`, for which the max dye-equivalent concentration entry was “inactive”.

On to `CS(=O)(=O)N(CC(=O)NCc1ccco1)c1ccc2c(c1)OCO2`, for which the max dye-equivalent concentration is 27 nM (active).

Turning to `COC(=O)c1sc(NC(=O)c2ccc(OC)cc2OC)nc1C`, the max dye-equivalent concentration entry is “inactive”.

`Oc1ccccc1CNCc1ccccc1O`: the max dye-equivalent concentration entry is “inactive”.

As to `COc1ccc(Oc2ncc3nc(C)c(=O)n(-c4ccccc4)c3n2)cc1`, the max dye-equivalent concentration entry is “inactive”.

As to `O=C(CSc1nnc(-c2cccnc2)n1Cc1ccco1)c1ccc(Cl)cc1`, the max dye-equivalent concentration entry is “inactive”.

For `CN1CCN(C(=O)c2ccc(NS(=O)(=O)c3ccccc3)cc2)CC1`, the max dye-equivalent concentration entry was “inactive”.

Regarding `CS(=O)(=O)N(CC(=O)N1CCN(Cc2ccc3c(c2)OCO3)CC1)c1ccc2c(c1)OCO2`, the max dye-equivalent concentration entry was “inactive”.

For the compound `COc1ccc(CN2CC(C(=O)NCCN3CCN(c4ccccc4F)CC3)CC2=O)cc1` (stereo not given), the max dye-equivalent concentration result was “inactive”.

For `c1ccc(-c2cn3cccnc3n2)cc1`, the max dye-equivalent concentration is 5100 nM (active).

Consider `Nc1nc2c(ncn2[C@H]2CC[C@@H](CO)O2)c(=O)n1C(=O)c1ccccc1`, for which the max dye-equivalent concentration entry is “inactive”.

For the compound `CC(C)(O/N=C(\C(=O)N[C@@H]1C(=O)N2C(C(=O)[O-])=C(C[n+]3ccccc3)CS[C@@H]12)c1csc(N)n1)C(=O)O`, the max dye-equivalent concentration result was “inactive”.

With `O=C(Nc1cnn(Cc2ccc(Cl)cc2)c1)C1CCCC1`, the max dye-equivalent concentration result is “inactive”.

Consider `O=C(OCc1cc2ccccc2[nH]c1=O)c1cccnc1`, for which the max dye-equivalent concentration result was “inactive”.

With `CCC(c1nnnn1Cc1ccco1)N(CCc1ccccc1)Cc1cc2ccc(OC)cc2[nH]c1=O` (stereo not given), the max dye-equivalent concentration result was “inactive”.

Take `CC(C)NC(=O)N1CCCC2(CCN(C(=O)c3cccn3C)CC2)C1`: the max dye-equivalent concentration result is “inactive”.

For `CCCOC(=O)Cc1c(O)c2ccccc2[nH]c1=O`, the max dye-equivalent concentration result is “inactive”.

Regarding `CCN(Cc1ccncc1)C(=O)[C@@H](CO)c1ccccc1`, the max dye-equivalent concentration entry was “inactive”.

`CCC(=O)Nc1cccc(NC(=O)CSc2nnc(-c3ccc(NS(C)(=O)=O)cc3)n2C)c1`: the max dye-equivalent concentration entry is “inactive”.

For `COCCn1nnnc1C(c1cc2ccc(OC)cc2[nH]c1=O)N1CCc2ccccc2C1` (stereo not given), the max dye-equivalent concentration is 17 nM (active).

`Cc1nc2cnc(N3CCNCC3)nc2n(Cc2ccc(F)cc2)c1=O`: the max dye-equivalent concentration is 98 nM (active).

Regarding `O=C(NC1CCCCC1)N1CCc2[nH]c3ccccc3c2C1`, the max dye-equivalent concentration result was “inactive”.

On to `Cc1ccc(CNC(=O)CN2CCN(Cc3ccc(Cl)cc3)C2=O)cc1`, for which the max dye-equivalent concentration result was “inactive”.

For `COc1ccc(N2CCN(C(=O)CSc3ncnc4c3cnn4-c3ccc(OC)cc3)CC2)cc1`, the max dye-equivalent concentration entry is “inactive”.

As for `COc1cccc(NC(=O)c2ccccc2SC)c1`, the max dye-equivalent concentration entry was “inactive”.

In the case of `O=C(c1ccc([N+](=O)[O-])cc1)[C@@H](Br)[C@@H](Br)c1ccnc2ccccc12`, the max dye-equivalent concentration result was “inactive”.

As for `O=C(Nc1c(Cl)cccc1Cl)C1CCC1`, the max dye-equivalent concentration result is “inactive”.

For the compound `COc1cc(C(=O)Nc2oc(-c3ccccc3)c(-c3ccccc3)c2C#N)cc(OC)c1OC`, the max dye-equivalent concentration is 11 nM (active).

As to `CCc1ccc(NC(=O)CSc2nnc(-c3cnccn3)n2Cc2ccco2)cc1`, the max dye-equivalent concentration result was “inactive”.

`CCOC(=O)c1sc(NC(=S)n2cc(C)cn2)c(C(=O)OCC)c1C`: the max dye-equivalent concentration result is “inactive”.

Take `CC(NC(=O)CSc1nc2c(cc1C#N)CN(C)CC2)c1ccccc1` (stereo not given): the max dye-equivalent concentration is 22 nM (active).

Regarding `CC(C)(C)c1nc(NCC2CCCO2)c2nnn(Cc3ccccc3)c2n1` (stereo not given), the max dye-equivalent concentration entry is “inactive”.

In the case of `COc1ccc2[nH]cc(CCNc3ncnc4ccc(-c5ccccc5CN(C)C)cc34)c2c1`, the max dye-equivalent concentration entry was “inactive”.

As to `COc1ccccc1CNc1nc(-c2c(C)noc2C)nc2ccccc12`, the max dye-equivalent concentration entry is “inactive”.

Consider `Cc1nn(CC(=O)Nc2ccc3c(c2)nc(CN2CCCCC2)n3C)c(=O)c2ccccc12`, for which the max dye-equivalent concentration result is “inactive”.

Consider `CC(=O)OCC(=O)[C@@]1(O)CC[C@@H]2[C@H]3CCC4=CC(=O)C=C[C@]4(C)[C@]3(F)[C@@H](O)C[C@@]21C`, for which the max dye-equivalent concentration entry was “inactive”.

`COc1ccc(-c2nnc(SCC(=O)c3ccco3)n2-c2ccccc2)cc1`: the max dye-equivalent concentration result is “inactive”.

Take `Cc1cc(C)n2nc(C(=O)Oc3ccc4c(c3)OCO4)nc2n1`: the max dye-equivalent concentration result was “inactive”.

With `COc1ccc(Cn2c(=O)sc3ccccc32)cc1OC`, the max dye-equivalent concentration result was “inactive”.

For `O=C(Nc1ccc(Cl)cc1)c1ccsn1`, the max dye-equivalent concentration result is “inactive”.

As to `COc1ccc(OCCCON2C(=O)c3ccccc3C2=O)cc1`, the max dye-equivalent concentration result was “inactive”.

`COc1ccc2nc(N3CCCC(O)C3)c(C#N)cc2c1` (stereo not given): the max dye-equivalent concentration was 170 nM (active).

Take `COc1ccc(OC)c(C(c2nnnn2C(C)(C)C)N2CCc3ccccc3C2)c1` (stereo not given): the max dye-equivalent concentration entry is “inactive”.

For `COc1ccccc1-c1nc(NCCNC(C)=O)c2ccccc2n1`, the max dye-equivalent concentration result is “inactive”.

Take `O=C(CC1N=C2c3ccccc3N=C(SCc3ccccc3Cl)N2C1=O)NCc1ccco1` (stereo not given): the max dye-equivalent concentration is 18 nM (active).

As for `Cc1cc(OCC(=O)O)c(Cl)cc1Cl`, the max dye-equivalent concentration result was “inactive”.

Regarding `O=C(O)c1cscn1`, the max dye-equivalent concentration entry was “inactive”.

Consider `Cc1cccc(NC(=O)CSc2nnc(CCCCCNC(=O)OC(C)(C)C)o2)c1C`, for which the max dye-equivalent concentration entry is “inactive”.
